According to PubChem BioAssay AID1984 (Sanford-Burnham Center for Chemical Genomics, 2009):
Screen size: about 290,000 compounds; about 35 (0.01%) were called active.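 How the source made its calls: active means EGFP signal decrease of at least 30% at 10 µM or well 3 SD below plate mean, unless failing retest; inactive means the rest, including hits failing retest or dose response.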 For the sample, actives were picked, then their nearest neighbours and some compounds at random.

Target: p/CIP-EGFP fusion (nuclear receptor coactivator 3, mouse) (UniProt Q05BA5)
Sequence (Q05BA5 1-1403): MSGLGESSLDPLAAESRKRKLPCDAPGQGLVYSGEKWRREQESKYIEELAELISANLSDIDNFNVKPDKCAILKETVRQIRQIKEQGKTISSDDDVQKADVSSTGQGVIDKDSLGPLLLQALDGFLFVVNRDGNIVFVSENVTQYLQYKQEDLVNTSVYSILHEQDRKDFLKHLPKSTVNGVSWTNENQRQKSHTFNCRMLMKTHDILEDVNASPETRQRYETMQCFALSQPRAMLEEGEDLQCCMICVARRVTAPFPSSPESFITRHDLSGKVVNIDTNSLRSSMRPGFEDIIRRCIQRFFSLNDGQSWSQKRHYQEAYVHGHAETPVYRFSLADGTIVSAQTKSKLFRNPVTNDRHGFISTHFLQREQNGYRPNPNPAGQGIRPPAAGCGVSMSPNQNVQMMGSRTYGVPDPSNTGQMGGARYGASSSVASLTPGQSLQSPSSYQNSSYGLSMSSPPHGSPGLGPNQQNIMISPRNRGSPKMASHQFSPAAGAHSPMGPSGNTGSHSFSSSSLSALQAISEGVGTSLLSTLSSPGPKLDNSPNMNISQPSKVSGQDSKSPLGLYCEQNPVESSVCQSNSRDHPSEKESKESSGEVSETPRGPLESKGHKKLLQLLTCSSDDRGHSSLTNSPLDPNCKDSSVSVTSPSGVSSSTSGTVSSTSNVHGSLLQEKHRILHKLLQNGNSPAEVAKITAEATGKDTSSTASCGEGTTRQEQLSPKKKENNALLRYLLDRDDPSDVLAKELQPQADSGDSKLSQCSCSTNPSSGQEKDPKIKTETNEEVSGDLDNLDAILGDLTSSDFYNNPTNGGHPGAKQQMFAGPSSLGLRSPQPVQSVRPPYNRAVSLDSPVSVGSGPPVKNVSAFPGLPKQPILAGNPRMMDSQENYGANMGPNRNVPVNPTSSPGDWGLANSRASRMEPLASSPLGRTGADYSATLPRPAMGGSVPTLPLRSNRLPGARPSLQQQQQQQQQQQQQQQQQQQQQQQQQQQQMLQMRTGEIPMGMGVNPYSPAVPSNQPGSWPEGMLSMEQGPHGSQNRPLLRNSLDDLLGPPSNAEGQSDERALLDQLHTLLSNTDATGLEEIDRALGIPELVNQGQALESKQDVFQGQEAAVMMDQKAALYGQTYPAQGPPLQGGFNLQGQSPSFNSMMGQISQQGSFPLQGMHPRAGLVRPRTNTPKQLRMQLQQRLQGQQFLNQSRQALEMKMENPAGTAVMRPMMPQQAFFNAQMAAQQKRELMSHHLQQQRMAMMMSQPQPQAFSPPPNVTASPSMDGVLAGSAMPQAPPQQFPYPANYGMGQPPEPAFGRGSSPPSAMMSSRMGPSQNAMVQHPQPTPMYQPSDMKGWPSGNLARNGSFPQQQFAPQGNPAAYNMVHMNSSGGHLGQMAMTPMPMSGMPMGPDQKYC
Experiment: p/CIP-EGFP fusion destabilizers, primary screen, fluorescence, F442A cells (AID 1984)
Conditions: 16 h, at 10 µM, stronger effect = higher value

Row | SMILES | decrease of EGFP signal
1 | COc1cc(CCC(=O)Nc2ccncc2Cl)cc(OC)c1OC | -2.4% (inactive)
2 | CCCCC(=O)Nc1c2c(nn1-c1ccc([N+](=O)[O-])cc1)CS(=O)(=O)C2 | -0.5% (inactive)
3 | Cn1nccc1C(=O)NC1CCCc2c1cnn2-c1ccc(F)cc1F (stereo not drawn) | -26.2% (inactive)
4 | O=C(OCC(=O)N1CCN(C(=O)c2ccco2)CC1)c1cccc(O)c1 | 2.2% (inactive)
5 | COc1cc(OC)cc(C(=O)NCCCn2ccnc2)c1 | 1.6% (inactive)
6 | O=C(C[n+]1cc(Br)cc2ccccc21)c1ccc(F)cc1 | -1.9% (inactive)
7 | CC1C(=O)N(Cc2ccccc2)c2ccccc2N1C(=O)c1ccccc1 (stereo not drawn) | -15.4% (inactive)
8 | C=C(C)C(=O)O[C@H]1C/C(C)=C\C(=O)/C=C(\C)[C@H](O)[C@@H]2OC(=O)C(=C)[C@@H]21 | -31.6% (inactive)
9 | CC(=O)N1c2ccc(S(=O)(=O)N3CCCC(C(=O)NCc4ccc(Cl)cc4)C3)cc2CC1C (stereo not drawn) | -5.2% (inactive)
10 | CCOC(=O)c1c(S(=O)(=O)NCC(=O)Nc2ccc(C)cc2)c(C)n(C)c1C | 3.3% (inactive)
11 | CC1CN(S(=O)(=O)c2cccc(C(F)(F)F)c2)CN1C(=O)N1CCOCC1 (stereo not drawn) | -19% (inactive)
12 | CC(C(=O)c1ccc(-c2ccccc2)cc1)[n+]1cccc(Br)c1 (stereo not drawn) | -9.6% (inactive)
13 | COCCNC(=O)CSc1nc2sccc2c(=O)n1-c1ccccc1 | -15.6% (inactive)
14 | CC(C)NC(=O)N1CCN(c2ccncc2S(=O)(=O)N2CCCCC2)CC1 | 5.9% (inactive)
15 | CCc1cccc(NC(=S)N(CCN(C)C)C2CCN(C(C)C)CC2)c1 | 2.9% (inactive)
16 | COCCCNc1nc2c(-c3cccc(C)c3)nnn2c2ccc(Cl)cc12 | -12% (inactive)
17 | COc1ccc(NC2CCCN(C(=O)c3ccncc3)C2)cc1 (stereo not drawn) | -13.8% (inactive)
18 | COC(=O)Cn1cnc2scc(-c3ccc(C)c(C)c3)c2c1=O | 4.1% (inactive)
19 | Cc1cc(S(=O)(=O)NC2CCCC2)ccc1-n1cnnn1 | -8.5% (inactive)
20 | C/C(CC(=O)NCc1ccc(Cl)cc1)=N\NC(=O)COc1ccc(C)cc1Br | 2.8% (inactive)

Row | SMILES | decrease of EGFP signal
21 | CCCn1c(NC(=O)C23CC4CC(CC(O)(C4)C2)C3)nc2ccccc21 | 0.5% (inactive)
22 | O=C(NCCC1=CCCCC1)c1ccc(Cl)c([N+](=O)[O-])c1 | -6.4% (inactive)
23 | CC(=O)c1cccc(NC(=O)C2CCN(C(=O)c3ccccc3Cl)CC2)c1 | 4.2% (inactive)
24 | Cc1ccc(CNC(=O)CSc2nnc3c(n2)[nH]c2ccc(F)cc23)cc1 | -14.9% (inactive)
25 | CC(C)(C)c1ccc(C(=O)N2CCN(CCNC(=O)C(=O)Nc3ccc(F)cc3)CC2)cc1 | -21.5% (inactive)
26 | Cc1ccc(NC(=S)Nc2ncccc2C)c(C)c1 | -3.8% (inactive)
27 | COc1cccc(NC(=O)NCCN2CCCCC2)c1 | -6.2% (inactive)
28 | CCOC(=O)C1CCN(Cc2nnc(-c3cccc(Br)c3)o2)CC1 | -16.9% (inactive)
29 | C=CCNC(=O)COC(=O)CNC(=O)c1cc(Cl)cc([N+](=O)[O-])c1 | 32% (active)
30 | O=C(COc1cccc(Cl)c1)NCc1ccccc1 | -3.1% (inactive)
31 | CC1(C)C=C2[C@H]3CC[C@@H]4[C@@]5(C)CCC(=O)C(C)(C)[C@@H]5CC[C@@]4(C)[C@]3(C)CC[C@@]2(C(=O)O)CC1 | -6.3% (inactive)
32 | COc1ccc(OC)c(C(=O)NC(CC(N)=O)c2ccc(N3CCC(N4CCCCC4)CC3)c([N+](=O)[O-])c2)c1 (stereo not drawn) | -7.7% (inactive)
33 | O=C(CCc1nnc(Cc2ccc3c(c2)OCO3)o1)NCCc1ccccc1Cl | -7.8% (inactive)
34 | CCCCC(=O)Nc1nnc(S(=O)(=O)N(C)Cc2ccco2)s1 | 0.2% (inactive)
35 | Cc1ccc(C(=O)N/C(=C\c2cn(C)c3ccccc23)C(=O)N2CCN(C)CC2)cc1 | 3.7% (inactive)
36 | Nc1c(N(CCO)C(=O)C2CCCCC2)c(=O)[nH]c(=O)n1Cc1ccccc1 | -13.9% (inactive)
37 | NC(=O)c1ccc(Nc2ccc3c(c2)CCC3)c([N+](=O)[O-])c1 | -5% (inactive)
38 | CC(Oc1cc2oc(=O)c3c(c2cc1Cl)CCCC3)C(=O)NCc1ccncc1 (stereo not drawn) | -2.1% (inactive)
39 | Cc1cc(C)c2nc(N3CCC(C(=O)NCCN4CCOCC4)CC3)sc2c1 | -53.2% (inactive)
40 | Cc1ccc(-c2nc(CSCC(=O)NC3CCN(Cc4ccccc4)CC3)c(C)o2)cc1 | -10% (inactive)

Row | SMILES | decrease of EGFP signal
41 | CC(C)(C)NC(=O)C(c1ccc(Cl)cc1)N(CCO)C(=O)c1snc(C(N)=O)c1N (stereo not drawn) | 2.5% (inactive)
42 | N#Cc1ccc(C2N=C(c3ccccc3)NO2)cc1 (stereo not drawn) | -11.6% (inactive)
43 | Cc1ccccc1N(C(=O)CNC(=O)c1cccs1)C(C(=O)NC1CCCC1)c1ccncc1 (stereo not drawn) | 12.1% (inactive)
44 | Cc1ccc(C(=O)NC2CCN(C(=O)Nc3ccccc3Cl)CC2)cc1 | 5.4% (inactive)
45 | Cc1cccc(N2Cc3ccccc3C2=NC(=O)c2ccc(Cl)nc2)c1 | -1.5% (inactive)
46 | CCc1ccc(C(=O)NN=C2CCCCCC2)s1 | -8.5% (inactive)
47 | CCCCC(O)(CCCC)C(=O)NN(C(=O)CCl)c1ccccc1 | -2.8% (inactive)
48 | Cc1nc(-c2ccc(F)cc2)c(CC(=O)N2CCN(S(=O)(=O)c3ccc(F)cc3)CC2)s1 | 5.1% (inactive)
49 | O=Cc1c(NCCCN2CCCC2=O)c2ccccc2[nH]c1=O | -1.8% (inactive)
50 | Cc1[nH]c2ccccc2c1C(=O)CN1CCCC(C)C1 (stereo not drawn) | -10.8% (inactive)
51 | Cc1cc(-c2nnc(SCC(=O)Nc3ccc(S(N)(=O)=O)cc3)n2N)n[nH]1 | -53.2% (inactive)
52 | NC(=O)C(Cc1ccccc1)NC(=O)C12CC3CC(CC(C3)C1)C2 (stereo not drawn) | -4.8% (inactive)
53 | CCCN(CCC)c1nc2c(C)cccn2c(=O)c1/C=C1/SC(=S)N(Cc2ccco2)C1=O | -656% (inactive)
54 | CS/C(=C\C(=O)c1ccco1)Nc1ccccc1Cl | -2.4% (inactive)
55 | CC(C)(C)OC(=O)NC(Cc1ccccc1)C(=O)NC(CSC1CCCCO1)C(=O)NN (stereo not drawn) | 1% (inactive)
56 | COc1cc(NC(=O)c2ccc(-c3csc(C)n3)cc2)c(OC)cc1Cl | -15.5% (inactive)
57 | COc1ccccc1CN1CCN(Cc2cc(OC)c(OC)cc2OC)CC1 | -13.1% (inactive)
58 | CCCC1(C(=O)OCC)NC(c2ccc(N(C)C)cc2)C2C(=O)N(c3ccc4c(c3)OCCO4)C(=O)C21 (stereo not drawn) | -13.2% (inactive)
